PubChem BioAssay AID1508600 (Functional Genomics Laboratory (NCATS/FGL), 2020)
About 3,700 (7%) of roughly 53,000 sequences were called active.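 Rule for the calls: active = gene knockdowns whose robust z-score for IL-1 alpha signal is at least 2 or at most -2, so actives lie on both sides; inactive = the rest.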 This excerpt belongs to a sample that is enriched for actives.

Assay: Components of the Cytosolic LPS Sensing Pathway: Gene Identification via Genome-wide siRNA Screen;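 note: robust z of the log signal after scaling to non-targeting control siRNA wells of the plate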
Conditions: RAW264.7 macrophages, IL-1a HTRF, actives lie on both sides, screened at 100 nM (by protocol), cells primed 5 h with Pam3CSK4 first
Outline: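 Using IL-1a HTRF as read-out, the screen measured release from RAW264.7 cells after 48h siRNA knockdown (100 nM), 5 h Pam3CSK4 priming and 24 h cytosolic LipidA. Values were expressed relative to negative-control wells as robust z-scores.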

z-score, inactive:
CCAAUAUGAGACCAUCAUUTT against Sv2b 0.385
CCUCCCAGUACACUUGAAATT against Cox7a1 0.0752
GGAAAUCAGCUGUGAAAAATT against Fbxl20 -0.628
GGCAAAAUGAAGAAGCUGATT against Hdac6 -1.3
GGAACUUGGCCUACUUAUGTT against C130071C03Rik 0.718
CCAAUCGUAAUGACAAUUCTT against Myo1d -0.857
GCUUGGUAAAAUGAAAGUCTT against Klhl12 0.22
GGAGUGUUUUACCUCUUUCTT against Nudt13 0.911
GCUACUUGUUGAGACCCAATT against Esr1 -0.616
CCACGACGUACAUCCAUAATT against Tmem181a -1.02
GGUGUUCAAAAUUCCUGCCTT against Mbl2 0.0864
CCAAGCGAAAUCGAGGUGUTT against Omt2b 0.931
GCUAAAUUUCCCAUAGGAATT against Pmch 0.822
CCAGUUCUUAACAUUGUGUTT against Syap1 -1.13
GGGCCUCCUUCUCAUCAUUTT against Scarf2 0.9
GGACAUGUCGGAUGGCUUCTT against P4ha1 0.212
GGACACCUGAUUUUCUUCUTT against Slc41a3 -0.364
GGUCCUAUUUCGGAGCUUUTT against Tnfsf14 0.365
GCUCCAUGAAACCCACUCUTT against Zmiz1 -0.656
CCAUAGUAGCUACCUUGAUTT against Fam107a 0.537
GAGAGCGGAGAGAUCAAAGTT against Iltifb 0.108
GGACAUGAAAGUUGACCUGTT against Mrps31 0.465
GGAUGAAGAUGAAAAAGAUTT against Hoxc9 -0.247
GGUAGGAAACCUCUCAGAGTT against Kcnc1 0.85
GGUCACACCCACCAUUACGTT against Serpina11 -0.765
GGCCUGACUUUUUGUCUUATT against Klhl15 1.09
GGAAGGAGAAAGAGUAUGATT against Mnt 0.525
GGAUCACACUAGUAUUUUCTT against Sertad2 -0.923
GCGCAGAAGAGGCUAUUAUTT against Asprv1 -0.125
CCAAGCUUACACUAGUGUUTT against Cdk6 -0.429
GCCGUUCACCAUGAAAUGGTT against Prkci -0.898
GCACAAAUCUGGUAAGUCATT against Gtf2h1 0.474
GGCUGUGCGUGUUACAAAATT against Erlin1 0.501
CCUUGGACUUGAGUUCCAATT against Ssu2 1.58
CGUAGUGUUCUGUGUUUAUTT against Mif 1.36
GCUAAACUUAAGUCCAUCATT against Supt7l -0.592
GGCCUACAUACUCCUGAAGTT against Ttc21a -1.28
GCGAGACUAUCAAAUCUAUTT against Gabra4 0.948
GGAUGACUUGAUUAUCUUUTT against Adrm1 0.603
GGUCCUAACCGACAUGUCUTT against Vrk1 0.305
GGCAUUCAAAAGGUAAAAUTT against Grid2 -0.515
GAGAAAGAUAAUUACCUGGTT against Tnfrsf22 0.552
GGCAUCAAGUUCUAUCUGUTT against Slc6a11 -0.704
GCAUACCUCCGUAUUGUGATT against Snx30 -0.868
GGAGUUUCUUCAGUUCCUUTT against Dld 0.87
CCUUGUGAUGUUUAAAGACTT against Abcg1 0.293
GCAACAUCCAGGCUUGCCUTT against Tmem107 -0.874
GGCUUACGUGGUGUGCACUTT against Galr1 0.345
GGAGACAGAGAAGAUUUGUTT against Mia2 -0.21
GCUGGUAACAGAAUUUCUUTT against Aox2 0.515
GCUACCUGCGACAAGAAAUTT against Defb23 -0.79
GGAGAACAGUUUCAAGAUGTT against Rnf152 -0.487
GGUAUCCCUAACUGGCAGUTT against Tro -0.849
GGAAGCAGAAUUGUAAAGATT against Hrk -1.09
GGACAACUCAAUUCUAAAATT against 4921522P10Rik -1.22
GCCGACUUUAAUGACUGCUTT against Cmtm4 1.71
GGAGAUCUAUGACAAGAAATT against Idh1 -0.376
GGUAGUUAAUCAGUGUAAATT against Rps6kb1 1.1
GCUUCUAAAUUUGGUUCUGTT against 9830163H01Rik -0.389
GGUGUUUUAUACACUCUGUTT against Mgme1 -1.85
GAUGCUCUCUGCUCUGAGATT against C030016D13Rik -0.0555
CACGGUACAGUACGAUUGATT against Rcan2 0.143
GCAUACCUAUUCACGUACGTT against Slc7a4 -0.475
GGGCAAUUUGGACUGUUUUTT against Jam3 -0.973
GGCAACAGUACCAAAGACATT against Rps24 0.483
CGCGGAAACUCUCCACUUATT against Psme4 -1.18
GGCAACAUGGUGAUCAUCGTT against Olfr323 -0.461
GGUGUUAUCUGCAUCAUCATT against Cyp4f15 -1.42
GGACAGCAAGACCAACCUATT against Elavl2 -1.87
CCAGCUAUGUGUAUAAACCTT against Ppid -0.045
GGCUUUGCUGAAUGUCUCATT against Nrn1l 0.443
GGAGAUCUUGAGAUUGUAUTT against Ticrr 0.424
GGACAGCUCUCUCCAUACATT against Tlr9 0.653
GGCUGUUUCCAAAAAGAAGTT against H1f5 -1.14
CGGCGACAUUGUUUUGCUATT against Acvr2a 1.19
GGAGGAAAAGGCUUUUCGATT against Ccdc70 1.04
GGAACACUCUGAAUUCAUUTT against Cxcl15 0.0905
GGAUUCAUGAAAUAAGUCATT against Zfp426 -0.603
GGCCCUUACUUCCACAUCATT against Fam104a -0.711
GCUGGGCUACAAUACAUAUTT against Fgf3 -0.0573
GCAAGCAGAGAUGUUACAUTT against Olfr1284 -0.975
GAUGUGUUAACUACACCGATT against Pyy 0.983
CCAAUUAUGUGAGAAGUGATT against Snx24 0.463
CCAAAGUCAUAAUUCCAACTT against Timm23 0.202
GGGAAGAUCUUCAGGAAAATT against Cbr3 1.1
GAUACCAAGCUAAAAGAUCTT against Ear10 0.0579
GGACUAUUCACACUAAGUCTT against Them5 -0.214

z-score, active:
GGCCUAGCAAGGGAUUUUATT against Cep85 -2.02
GCUACUUUGACAUGCACACTT against Caly 2.1
GGCGGACUUGGAUUACAGCTT against Rassf10 2.21
GGAUGGUCUUAGGAUUACGTT against Fgf15 2.04
GGGUCACACUUCAUGGCUUTT against Pofut1 -2.07
GCUCUGCUCUUCUGAAGCATT against Dohh -2.42
GCUGCACAUUGUCCAUUAUTT against Car12 2.3
GGAGAUCUGCUCUAAUUAUTT against Eif1ax 2.21
GGCCUUUAUUCAGAUGUCATT against Zscan12 -2.79
GGUAUUUCAGAUAACCUGGTT against Bbs12 2.9
GCCAGGACAAUCUGACUAUTT against Napsa 3.48
GGGAGUUACUAACCACUUCTT against Gja3 -2.05
GGGUGUAUUACCUCUCUCUTT against Pygl 2.12
GCAUAUCGCUUUUGUGAGCTT against E2f6 2.31
GGCACAACAUCAUCUGUCUTT against Psmd9 -2.05
GGAAUUACGAAGCUGUGUGTT against Cdkl3 -2.36
GGAGGGACAUGGAGAUUACTT against Ptpn18 3.15
GAGCUGUGAAUGCCUGUGGTT against Lyz2 -2.33
CCCACCUUCAAGCAAGAACTT against Ifnk -2.51
GGGAGAUGCAACCUCUCUUTT against Dennd5b 2.91
